Measurements reported in ChEMBL document CHEMBL4513216, “Probing the Open Global Health Chemical Diversity Library for Multistage-Active Starting Points for Next-Generation Antimalarials” (ACS Infect Dis, 2020).
Out of some 69,000 compounds screened, about 8,600 (12%) showed an effect of 50% or more. For the sample, strong results were picked, then their nearest neighbours and some compounds at random.

What follows are compounds tested on Plasmodium berghei (assay: Screen against P. berghei liver stage (PbLuc), transformed with Luciferase, at 10uM). Conditions: tested at 10 uM.
Assay type: functional, HepG2
In the case of `COCC1(C(=O)N[C@H]2CN(c3nnc(C)s3)C[C@@H]2C2CC2)CCC1`, the INHIBITION is reported as 64.4%.
With `Cn1nc(Br)c2c(NCCSCCCO)ncnc21` the INHIBITION was 23.1%.
`Cc1cc(C)n(CC(C)Nc2ncnc3c2CCNC3)n1` (stereo not drawn) showed an INHIBITION of 29.4%.
Compound `CCc1nc(CC2CN(c3ncnc4nc(C)cc(C)c34)CCO2)no1` (stereo not drawn) has an INHIBITION of 22%.
With `c1ccc(CNc2ncc(CN3CCCN4CCC[C@H]4C3)cn2)cc1` the INHIBITION was 30.3%.
In the case of `COc1ccnc(N2CCN(Cc3ncc(-c4ccccc4)o3)CC2)n1`, the INHIBITION is reported as 56%.
`COc1ccc(OCc2nc(C(=O)N3CC[C@H](O)[C@@H](O)C3)co2)cc1` was tested, and the INHIBITION was -38.2%.
In the case of `O=C(c1ccccc1)N1CC2(CCNC2)OCc2ccccc21` (stereo not drawn), the INHIBITION is reported as -0.621%.
`CCc1nc(C(=O)N2CCCC2)nn1-c1ccccc1Cl` showed an INHIBITION of 67.3%.
In the case of `C1CCC(c2nn3c(C4CCCO4)nnc3s2)C1` (stereo not drawn), the INHIBITION is reported as 1.24%.
In the case of `CC=C(C)C(=O)NS(=O)(=O)c1ccc(C(F)(F)F)cn1`, the INHIBITION is reported as 13.8%.
`Cc1cccc(COCC2c3nnn(C)c3CCN2Cc2ccoc2)n1` (stereo not drawn) gave an INHIBITION of -5.08%.
Work on `CCC(C)N1Cc2c(C(=O)N3CCCC3)nn(C)c2C1` (stereo not drawn) yielded an INHIBITION of 23.1%.
With `CN(C)CCN(C)C(=O)c1ccccc1-n1cc(CN(C)C)cn1` the INHIBITION was 1.5%.
With `Cn1cnc2ccc(NC(=O)CC3CCN(S(C)(=O)=O)CC3)cc21` the INHIBITION was -9.2%.
Compound `O=C(Cc1ccccc1Cl)N1CCN(CC(O)COCCO)CC1` (stereo not drawn) has an INHIBITION of 57.85%.
`CC(=O)NCCNC(=O)c1cnc2c(c1)nc(-c1ccccc1Cl)n2C` gave an INHIBITION of -76.5%.
Compound `COc1cc(-c2noc(C(CC(C)C)N3CCCCC3=O)n2)ccn1` (stereo not drawn) has an INHIBITION of 34.1%.
`CSCCC(NC(N)=O)C(=O)NCc1ccc(-n2cccn2)cc1` (stereo not drawn) showed an INHIBITION of 56.6%.
`Cc1csc(NC(=O)[C@@H]2C[C@H]3[C@H](CCN3c3ncccn3)O2)n1` gave an INHIBITION of -16.2%.
`Cc1cc(N2CCC(CC(N)=O)CC2)nc(-c2ccncc2)n1` was tested, and the INHIBITION was 16.1%.
In the case of `CN1[C@@H](c2ccccc2)[C@@H](C(=O)NCc2ccncc2)C[C@@]1(C)C(=O)O`, the INHIBITION is reported as 39.6%.
In the case of `CC(NCC1CCN(CCO)CC1)c1cccc(Cl)c1` (stereo not drawn), the INHIBITION is reported as 40.4%.
`Cn1cc(CN2CCC3(CCCN(Cc4ccccn4)C3)CC2)cn1` gave an INHIBITION of -3.19%.
`COC(=O)Cn1c(=O)[nH]c2cn(-c3ccc(F)cc3)c(=O)n21` was tested, and the INHIBITION was 31%.
Compound `CN(C)c1ccc2c(c1)CN(C(=O)c1c[nH]cn1)C2c1cnco1` (stereo not drawn) has an INHIBITION of 76.3%.
With `CCn1cnnc1CNC(=O)N(C)Cc1ccc2c(c1)OCO2` the INHIBITION was 59.4%.
`CC(C)NC(=O)CC1COC2(CCN(Cc3ccccc3)CC2)C1` (stereo not drawn) showed an INHIBITION of 21.6%.
Work on `O=C(NC1CCCc2nc(N3CCOCC3)ncc21)C1CCCC1` (stereo not drawn) yielded an INHIBITION of -5.71%.
For `N#Cc1ccc(F)c(CN2CCNC(=O)C2c2cccs2)c1` (stereo not drawn), the INHIBITION was 23.1%.
With `Cc1nc(-n2nc(-c3cccs3)cc2N)[nH]c(=O)c1C` the INHIBITION was 50.9%.
In the case of `Cc1cccc(CN2CCc3[nH]nc(C(=O)N(C)C)c3C2)n1`, the INHIBITION is reported as -45.5%.
`CCN1CC(O)CN(C(=O)c2cccc(C(F)(F)F)c2)CC1=O` (stereo not drawn) showed an INHIBITION of 5.58%.
In the case of `CC(C)c1nc(CN(C)C(=O)CNS(=O)(=O)c2cccs2)cs1`, the INHIBITION is reported as 26.6%.
Compound `CO[C@H]1CCN(S(=O)(=O)c2cccs2)[C@H]1Cc1ccncc1` has an INHIBITION of 7.77%.
For `Cc1ccc(-c2nc(CC(=O)NCC3CCCN(C(C)C)C3)cs2)o1` (stereo not drawn), the INHIBITION was 38.7%.
Compound `Cc1cc(N2CCOCC2)nc(N(C)CCO)c1C#N` has an INHIBITION of 12.3%.
With `CCCC(C)C(=O)NCc1cn2cc(Br)ccc2n1` (stereo not drawn) the INHIBITION was -19%.
In the case of `Cc1nc(CN2CCCC(NCc3nc4ccccc4s3)C2)no1` (stereo not drawn), the INHIBITION is reported as 29.2%.
In the case of `CCCC(=O)N1CCCC(C(=O)c2cnn(-c3ccc(F)cc3)c2N)C1` (stereo not drawn), the INHIBITION is reported as 17.35%.
Work on `CC(C)CCNc1nc(C(=O)NC2CC2)cs1` yielded an INHIBITION of -30%.
`Cc1nn(CCO)c(C)c1CN1CCN(C2CCCCC2)C(=O)C1` showed an INHIBITION of 16.9%.
In the case of `Cc1ccc(C(=O)N2CCCC2c2nnc3n2CCCCC3)o1` (stereo not drawn), the INHIBITION is reported as 8.47%.
`CCc1cc(NC(C)(C)C)nc(N2CCOCC2)n1` showed an INHIBITION of -3.12%.
In the case of `Cc1ccc(-c2nnc(CN3CCn4c(nnc4C4CC4)C3)o2)cc1`, the INHIBITION is reported as 52.3%.
For `c1cncc(-c2noc(CN3CCc4cncnc4C3)n2)c1`, the INHIBITION was 22.683%.
For `CC(C)N1CCOCC2(CN(Cc3cccs3)CCO2)C1` (stereo not drawn), the INHIBITION was 41.2%.
`Cc1nc(C)n(CC2CCCN2CCOc2ccccc2C#N)n1` (stereo not drawn) gave an INHIBITION of 17.4%.
For `O=c1[nH]c(NCc2cccc(-c3ccccc3)c2)nc2c1CCNC2`, the INHIBITION was 21.9%.
`CCc1nnc(CN(CC)C(=O)C2CC(=O)N(C(C)(C)C)C2)o1` (stereo not drawn) was tested, and the INHIBITION was 35.8%.
For `CSc1ncc(C(=O)N(C)C(C)Cc2ccccn2)cn1` (stereo not drawn), the INHIBITION was -1.16%.
With `Cc1cnn(CC2CCCN2C(=O)CCc2ccco2)c1` (stereo not drawn) the INHIBITION was 45.9%.
For `Cn1cc(C2CCCN2C(=O)CCc2cnn(-c3ccccc3)c2)cn1` (stereo not drawn), the INHIBITION was 5.03%.
In the case of `O=C(c1ccc(S(=O)(=O)NCC(F)F)cc1)N1C[C@H]2CNC[C@H]2C1`, the INHIBITION is reported as 69.3%.
`CC(=O)N(Cc1noc(C)n1)C1CCN(Cc2cc(C)on2)C1` (stereo not drawn) gave an INHIBITION of -6.62%.
For `CN(CC1(CO)CCCC1)c1nc2c(c(=O)[nH]1)Cc1ccccc1OC2`, the INHIBITION was 71.2%.
With `COc1cc(-c2nccn2CCn2cccn2)cc2c1OCO2` the INHIBITION was 9.56%.
In the case of `CC(C)c1ocnc1C(=O)Nc1cccc(Cn2ccccc2=O)c1`, the INHIBITION is reported as 26.5%.
Work on `CCc1nnc2n1CC(CNc1cnc3ccccc3n1)CC2` (stereo not drawn) yielded an INHIBITION of 27.6%.
Compound `O=C(CCOc1ccccc1)N1CCCC(c2ncc[nH]2)C1` (stereo not drawn) has an INHIBITION of 52.7%.
In the case of `OCCCNC1CCc2cc3c(cc21)OCCO3` (stereo not drawn), the INHIBITION is reported as -56.6%.
In the case of `CC(OCC1CC1)C(=O)N1CCCN(Cc2nccn2C(C)C)CC1` (stereo not drawn), the INHIBITION is reported as 46.2%.
`CN1CCN(CC2CC2)C(=O)C12CCN(C(=O)CC(F)(F)F)CC2` gave an INHIBITION of -14.2%.
`Cn1c2c(ccc1=O)CC(NC(=O)c1ccsc1)CC2` (stereo not drawn) showed an INHIBITION of 49.4%.
`Cc1cc(C)n(CC2CCCN2C(=O)Cc2c(C)nn(C)c2C)n1` (stereo not drawn) showed an INHIBITION of -43.5%.
With `OCCOCc1n[nH]c2c1CN(Cc1ccco1)C2` the INHIBITION was 23.3%.
For `CCN1C[C@H]2CCN(c3ncccn3)CC[C@H]2S1(=O)=O`, the INHIBITION was -41.6%.
Compound `CCc1cc(CNC(=O)Nc2cc(F)ccc2N2CCCCC2)on1` has an INHIBITION of 26.6%.
Compound `CSCCC(NC(N)=O)C(=O)Nc1ccc(-n2cccn2)nc1` (stereo not drawn) has an INHIBITION of 1.79%.
`COCCN1CCn2c(CN(C)C(C)C)cnc2C1` showed an INHIBITION of -8.28%.
`Cc1nnc2n1CCN(c1nn3cc(C(C)(C)C)nc3s1)C2` gave an INHIBITION of -1.15%.
With `Cc1cccc(C(=O)N2CCN(CCC(C)C)CC2)n1` the INHIBITION was 50.3%.
`CC(C)c1nn(C)cc1CNC1CCOc2ccccc21` (stereo not drawn) was tested, and the INHIBITION was 31.8%.
For `CC(C)c1cc(C(=O)N2CCC3(CC2)c2ccccc2[C@@H](N)[C@@H]3O)cs1`, the INHIBITION was 41.1%.
`CN(CC1CCCCO1)c1ncnc2cc(F)ccc12` (stereo not drawn) showed an INHIBITION of 4.68%.
Compound `CCOc1ccccc1OC1CCN(C(=O)c2c[nH]nn2)CC1` has an INHIBITION of 33.8%.
Compound `N#Cc1ncn(Cc2c(F)cccc2Cl)n1` has an INHIBITION of 64.4%.
`CCn1cc2[nH]c(OC)c(CNC(=O)CCC3CCCC3)cc-2c1=O` gave an INHIBITION of 34.4%.
Work on `Cc1c(Cn2ccnc2-c2cc(CN(C)C)cs2)cnn1C` yielded an INHIBITION of 23.5%.
Compound `CC(C)c1ccc(NS(=O)(=O)C=c2[nH]c(=O)n3cccc3c2=O)cc1` has an INHIBITION of -26.1%.
For `Cc1cccc(Sc2nccn(C)c2=O)c1`, the INHIBITION was 20.3%.
In the case of `CC(C)c1nccn1C1CCCN(C(=O)c2nccnc2N)C1` (stereo not drawn), the INHIBITION is reported as 41.5%.
`Cc1nc(NCC2CC2)nc2c1COCC21CCN(C)C1` (stereo not drawn) showed an INHIBITION of 31.3%.
For `CC(C(=O)N1CCCC1)n1nc(-c2cccs2)cc(N)c1=O` (stereo not drawn), the INHIBITION was 11.8%.
In the case of `CCN(Cc1ccc(OC)c(F)c1)Cc1nc2c(cnn2C)c(=O)[nH]1`, the INHIBITION is reported as 11.6%.
With `CCc1noc(CCC(=O)N[C@@H]2CC[C@@H](n3ccnc3)[C@@H]2O)n1` the INHIBITION was 8.72%.
`CNC(=O)[C@@H]1C[C@@H](NC(=O)c2cn(C)nc2C)CN1Cc1sccc1C` showed an INHIBITION of 25.8%.
`Cc1cc(CN(C)C(C(=O)O)c2ccc(C(C)(C)C)cc2)on1` (stereo not drawn) was tested, and the INHIBITION was 58.4%.
`Cc1nn2c(-c3snnc3C)nnc2s1` showed an INHIBITION of 61.8%.
For `COCC1CN(Cc2ccc(OC)cc2)Cc2nnn(CC3CC3)c21` (stereo not drawn), the INHIBITION was 18.7%.
Work on `CC(C)c1cc(NCC2(CO)CCC2)ncn1` yielded an INHIBITION of 66.7%.
With `CN(C)C(=O)CN1CCCC12CCCN(c1ncc(F)cn1)C2` (stereo not drawn) the INHIBITION was 8.31%.
`Cc1ccncc1NC(=O)C1CSc2ncc(C)c(=O)n2C1` (stereo not drawn) gave an INHIBITION of 43.8%.
With `Cn1nccc1-c1nc2c(cc1C(=O)O)CCN(CC1CC1)CC2` the INHIBITION was -10.3%.
With `COc1c(CNCc2ccc(OCC(N)=O)cc2)c(C)nn1C` the INHIBITION was 35.9%.
Compound `CCCN1CCCn2c(nc(CNC(=O)c3ccsc3)cc2=O)C1` has an INHIBITION of 18.5%.
With `Cc1ccc(-c2nc(CN3CC(n4nc(C)cc4C)C3)no2)cc1` the INHIBITION was 1.86%.
With `Cc1noc(NC(=O)c2ccc(Br)o2)n1` the INHIBITION was 31.9%.
With `COCC(=O)N1CCN(C(=O)Cc2cccs2)[C@H]2CS(=O)(=O)C[C@H]21` the INHIBITION was -6.11%.
`Cc1ccc(C(C)N(C)Cc2nc3c(cnn3C)c(=O)[nH]2)cc1` (stereo not drawn) showed an INHIBITION of 52.1%.
For `Cc1cc(S(=O)(=O)N2CCCc3cc(Cl)ccc32)sc1C(=O)O`, the INHIBITION was -12.5%.
Work on `Cc1ccc(CN2CCn3cc(CNC(=O)c4cnn(C)c4)nc3C2)s1` yielded an INHIBITION of 16.8%.
In the case of `CCn1c(C)nnc1CN(C)C1CCN(CC2CCC2)C1` (stereo not drawn), the INHIBITION is reported as -4.16%.
`Cc1cccc(CN2C(=O)C[C@@H]3[C@@H]2CCN3Cc2ccsc2)n1` was tested, and the INHIBITION was 46.9%.
With `Cc1nc(CN2C[C@@H]3CCCO[C@@H]3[C@H](N(C)C(C)C)C2)cs1` the INHIBITION was 66.8%.
`c1ccc(OCCNC2=NCCCN2)cc1` was tested, and the INHIBITION was 77.9%.
In the case of `Cc1cc(C)cc(C(=O)NCc2ncnn2C)c1`, the INHIBITION is reported as 57.2%.
For `Cc1ccc(CN2CCC3(CCN(S(=O)(=O)c4ccccc4)C3)C2)o1` (stereo not drawn), the INHIBITION was 56.8%.
